Measurements from PubChem BioAssay (NCI).
Compounds without any hit were thinned out: in the full panel of roughly 83,000, 20% have a hit.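 Growth was measured after 48 h exposure to one concentration of compound in 96-well plates. Values under 10 count as active.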 The source made the active and inactive calls.

How the values were obtained:
Assay in all cases: NCI-60 one-dose screen, 48 h (100 = growth as untreated, 0 = no growth, -100 = all killed)
Settings in all cases: 10 µM unless noted
[1] = test system: HCT-15 colon
[2] = test system: HT29 colon
[3] = test system: SNB-75 CNS
[4] = test system: SNB-19 CNS
[5] = test system: U251 CNS
[6] = test system: PC-3 prostate
[7] = test system: SK-MEL-5 melanoma
[8] = test system: UACC-62 melanoma
[9] = test system: LOX IMVI melanoma
[10] = test system: SK-MEL-28 melanoma

Measured: growth

O[C@H](CN1CC1)[C@@H](O)CN1CC1
inactive: [1] 79.9% | [2] 72.5% | [3] 70.6% | [4] 74.5% | [5] 60.3% | [6] 75.8% | [7] 75.3% | [8] 72.4% | [9] 44.6% | [10] 106%

C[C@]12CCc3sc(-c4ccccc4O)nc3C1=CC[C@@H]1[C@@H]2CC[C@]2(C)C(=O)CC[C@@H]12
inactive: [1] 98% | [2] 104% | [3] 95.5% | [4] 101% | [5] 102% | [6] 98.9% | [7] 110% | [8] 94.3% | [9] 104% | [10] 113%

CS(=O)(=O)CCN1CC2CCCC(C2)C1
inactive: [1] 99.5% | [2] 96.7% | [3] 94.1% | [4] 99.8% | [5] 101% | [6] 90.1% | [7] 104% | [8] 102% | [10] 105%

CC(C)[C@]12O[C@H]1[C@@H]1O[C@]13[C@]1(O[C@H]1C[C@H]1c4c(C(=O)c5ccccc5)oc(OC(=O)c5ccccc5)c4CC[C@@]13C)[C@@H]2O
active: [1] 5.32% | [2] 8.55% | [3] -30.5% | [6] -0.741% | [7] -51.9% | [8] -28.7% | [9] 9.13% | [10] -69.5%
inactive: [4] 13.8% | [5] 12.1%

Fc1ccc(C2=CCNCC2)cc1
inactive: [1] 109% | [2] 109% | [3] 84.1% | [4] 109% | [5] 96.9% | [6] 101% | [7] 91.9% | [8] 86.4% | [10] 107%

ClCCN(CCCl)Cc1ccc(Nc2ccnc3cc(Cl)ccc23)cc1
inactive: [1] 48.2% | [2] 10.2% | [3] 45.1% | [4] 60.8% | [5] 22.4% | [6] 47.3% | [7] 54.2% | [8] 26.8% | [10] 67.1%

Oc1c(O)c(Cl)c(Cl)c(Cl)c1Cl
inactive: [1] 26.3% | [2] 62.7% | [3] 36.7% | [4] 29.7% | [5] 38.9% | [6] 34.5% | [7] 22.5% | [10] 51.4%
active: [8] 3.58%

CC(=O)O[C@H](C[C@H](C(C)C)N(C)C(=O)[C@@H](NC(=O)[C@H]1CCCN1C)C(C)C)c1nc(C(=O)N[C@@H](Cc2ccccc2)C[C@H](C)C(=O)O)c(C)s1
active: [2] 2.64% | [5] 5.53% | [7] -19.2%
inactive: [1] 17.7% | [3] 50.5% | [4] 33.2% | [6] 19.2% | [8] 39.3% | [9] 27.4% | [10] 61.9%

CN1CC(=O)N(O)C1(C)c1cccnc1 (centres undefined)
inactive: [1] 96.9% | [2] 97.8% | [3] 88.5% | [4] 105% | [5] 102% | [6] 95.8% | [7] 101% | [8] 104% | [9] 97.3% | [10] 103%

COC(=O)[C@@H](C)C[C@H](Cc1ccccc1)NC(=O)c1nc([C@@H](C[C@H](C(C)C)N(C)C(=O)[C@@H](NC(=O)[C@H]2CC(=O)CCN2C)C(C)C)OC(C)=O)sc1C(C)C
inactive: [3] 15.7% | [4] 21.2% | [5] 12.1% | [6] 24.3% | [8] 36.4% | [9] 14.7% | [10] 51.8%
active: [1] 8.84% | [2] -9.41% | [7] -14.3%

CC12CCC3C(CCC4Cc5[nH]c6ccccc6c5CC43C)C1CCC2O (centres undefined)
active: [7] 2.53%
inactive: [1] 33.2% | [2] 10.7% | [3] 31.7% | [4] 28% | [5] 20.1% | [6] 34.5% | [8] 31.8% | [9] 13.4% | [10] 54.8%

CC(=O)O[C@H]1C(=O)[C@@]2(C)[C@H]([C@H](OC(=O)c3ccccc3)[C@]3(O)C[C@H](OC(=O)[C@H](OC(=O)OCC4COC(C)(C)O4)[C@@H](NC(=O)c4ccccc4)c4ccccc4)C(C)=C1C3(C)C)[C@]1(OC(C)=O)CO[C@@H]1C[C@@H]2O (some centres undefined)
inactive: [1] 29.2% | [3] 41.9% | [4] 36.6% | [5] 34.4% | [6] 38.7% | [7] 44.1% | [8] 34.4% | [10] 43.8%
active: [2] 9.74%

ClCCN(CCCl)c1ccc(-n2cnc3c(Cl)ncnc32)cc1
inactive: [2] 12.7% | [3] 26.1% | [4] 79.2% | [5] 32.8% | [6] 64.1% | [7] 86.3% | [8] 31.5%
active: [1] -26.7% | [10] -10.5%

COC(=O)C1CCC(NC(=O)c2csc([C@@H](C[C@H](C(C)C)N(C)C(=O)[C@@H](NC(=O)[C@H]3CCCCN3C)C(C)C)OC(C)=O)n2)CC1 (some centres undefined)
inactive: [1] 11.5% | [3] 61.6% | [4] 38.4% | [6] 28.9% | [8] 48.1% | [9] 21.5% | [10] 60%
active: [2] -0.603% | [5] 2.97% | [7] -27.7%

CCCCCCCCCCCCCCCCCC1OC[C@@H](COC(=O)O[C@@H](C(=O)O[C@H]2C[C@@]3(O)[C@@H](OC(=O)c4ccccc4)[C@@H]4[C@]5(OC(C)=O)CO[C@@H]5C[C@H](O)[C@@]4(C)C(=O)[C@H](OC(C)=O)C(=C2C)C3(C)C)[C@@H](NC(=O)c2ccccc2)c2ccccc2)O1 (some centres undefined)
inactive: [1] 100% | [2] 18.2% | [3] 50.2% | [4] 62.1% | [5] 58% | [6] 46.6% | [7] 75.7% | [8] 58.7% | [10] 59%

COP(=S)(N1CC1)N1CC1
inactive: [1] 109% | [2] 103% | [3] 103% | [4] 112% | [5] 108% | [6] 91.9% | [7] 104% | [8] 109% | [10] 114%

O=C(Nc1ccc(O)cc1)C(Cl)(Cl)Cl
inactive: [1] 98.7% | [2] 105% | [3] 98.5% | [4] 102% | [5] 95% | [6] 101% | [7] 100% | [8] 93.8% | [9] 106% | [10] 107%

COc1ccc(/C=C\c2cc(OC)c(OC)c(OC)c2)cc1NC(=O)/C=C/c1cc(OC)c(OC)c(OC)c1
active: [7] 1.74%
inactive: [1] 46.5% | [2] 34.2% | [3] 30.6% | [4] 61.8% | [5] 57% | [6] 36% | [8] 31.4% | [9] 46.3% | [10] 44%

CCCC(C)C1(CC)C(=O)NC(=O)N(C)C1=O (centres undefined)
inactive: [1] 107% | [2] 94.6% | [3] 98.8% | [4] 104% | [5] 92.1% | [6] 85.8% | [7] 89.1% | [8] 90.8% | [10] 116%

C=CC[Se]C(=O)c1ccccc1OC(C)=O
inactive: [1] 17.8% | [2] 14.4%
active: [3] -65.1% | [4] -23.2% | [5] -44% | [6] -28.3% | [7] -35.7% | [8] -15.2% | [10] 4.12%

CCCC[C@H](NC(=O)[C@H]1CCCCN1C)C(=O)N(C)[C@H](C[C@@H](OC(C)=O)c1nc(C(=O)N[C@@H](Cc2ccccc2)C[C@H](C)C(=O)OCC)cs1)C(C)C
inactive: [1] 20.4% | [3] 41.9% | [4] 37.5% | [6] 17.5% | [8] 46.2% | [10] 67.4%
active: [2] -16.4% | [5] 5.09% | [7] -26%
